Each structure is given as a SMILES string. The panel holds about 83,000 compounds, 20% with a hit somewhere; the sample as a whole holds those more often.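 Each cell line was grown in a 96-well plate and treated with one concentration of compound for 48 hours. Values below 10 were considered active.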 Values without a mark were called inactive. Active and inactive are the calls of the source.

Assay in all cases: NCI-60 one-dose screen, 48 h (100 = growth as untreated, 0 = no growth, -100 = all killed)
Common to all, as to conditions: 10 µM unless noted

The subject of test [1] is NCI-H23 lung.
For test [2], the system named is NCI-H226 lung.
Test [3] has as its system NCI-H322M lung.
For test [4], the system named is HOP-62 NSCLC.
For test [5], the system named is NCI-H460 lung.
The subject of test [6] is HOP-92 NSCLC.
Test [7] relates to NCI-H522 lung.
Test [8] has as its system A549/ATCC NSCLC.
For test [9], the system named is 786-0 renal.
Test [10] concerns COLO 205 colon.
For test [11], the system named is DU-145 prostate.
In test [12] the test system is K-562 leukemia.
For test [13], the system named is MALME-3M melanoma.
Test [14] concerns MDA-MB-231 breast.
Test [15] relates to RXF 393 renal.
In test [16] the test system is SF-268 CNS.
Test [17] has as its system SF-295 CNS.
Test [18] deals with SF-539 CNS.
For test [19], the system named is UACC-257 melanoma.
The subject of test [20] is M14 melanoma.

With `Oc1ccc(CCl)c2cccnc12`, the growth in test [1] was 59.4%; in test [2], 101%; in [3] it was 71.9%; in test [4] it was 92.8%; in [5], 55%; in [6], 89.2%. The growth in test [7] is 52.6%; in [8], 76.1%; in [9], 97.6%; in test [10], 35.9%; in test [11], 88.1%; in test [12], 43.9%. Further, the growth in [13] was 37.3%; in [14] it was 94.5%; in test [15], 75.7%; in test [16], 73.2%; in test [17], 99%; in test [18], 90.3%. The growth was 24.9% in test [19] and 61.6% in test [20].

Regarding `CN1CCN(c2ccc(-c3cc4c(Nc5ccc(F)c(Cl)c5)ncnn4c3)cc2)CC1`, the growth in [1] was 96.2%; in test [2] it was 89%; in [3], 32.9%; in test [4], 103%; in test [5], 8.58% (active); in [6], 76.8%. Besides, the growth is 72.5% in test [7]; 71.4% in test [8]; 89.6% in test [9]; 37% in test [10]; 44.1% in test [11]; 0.617% (active) in [12]. The growth is 28.5% in [13]; 91.1% in test [14]; 79.8% in [15]; 69.2% in [16]; 84.8% in test [17]; 50.5% in test [18]. Also, the growth in test [19] was 69.2%; in test [20] it was 66.7%.

Turning to `COc1cc2cc(Oc3ccc(NC(=O)Nc4ccc(F)c(C(F)(F)F)c4)cc3)c(C)nc2cc1OCCN1CCOCC1`, the growth in test [1] is 0.421% (active); in test [2], 36.6%; in test [3], 60.7%; in test [4], 24.4%; in [5] it was 7.19% (active); in test [6], -12.9% (active). The growth in test [7] is 13.6%; in test [8], 12.7%; in test [9] it was 35%; in test [10] it was -6.62% (active); in [11], 23.3%; in test [12], 9.96% (active). Moreover, the growth in test [13] was 22.7%; in test [14] it was 39.6%; in test [15] it was 40.3%; in test [16] it was 32.1%; in test [17], 0.809% (active); in test [18] it was 45.1%. In addition, the growth was 12% in [19] and 16.7% in test [20].

Regarding `COc1ccc(-c2ncnc3c2ncn3CC#CCCl)cc1`, the growth in test [1] was 59.1%; in test [2] it was 56.5%; in [3], 92%; in test [4], 77.5%; in test [5] it was 67.8%; in test [6] it was 9.39% (active). Further, the growth was 49% in test [7]; 60.1% in test [8]; 36.4% in test [9]; 80% in test [10]; 87.6% in [11]; 58.3% in test [12]. Besides, the growth in test [13] was 20.2%; in test [14] it was 70.1%; in test [15], 29.7%; in test [16], 62.9%; in test [17], 95.3%; in test [18], 92.3%. Also, the growth is 59.5% in test [19] and 70.1% in test [20].

As to `CC[C@H](C)C(=O)O[C@H]1CCC=C2C=C[C@H](C)[C@H](CC[C@@H]3CC=CC(=O)O3)[C@H]21`, the growth in [1] is 96.5%; in [2] it was 107%; in [3], 95.9%; in [4] it was 99.6%; in test [5] it was 99%; in [6] it was 42%. In addition, the growth in test [7] is 56.2%; in test [8], 85.6%; in test [9], 95.5%; in [10] it was 103%; in test [11] it was 88.7%; in test [12] it was 46.4%. Moreover, the growth in test [13] was 92.5%; in [14], 97.6%; in test [15], 96.6%; in test [16], 99.2%; in test [17], 115%; in test [18], 80.5%. Also, the values for the growth in test [19] and in [20] were 77.8% and 76.4%, respectively.

In the case of `CCCCCCCCCCCCCCCCCCOc1ccccc1CCCOP(=O)(O)OCC[N+](C)(C)C`, the growth in test [1] was 93.5%; in test [2], 92.3%; in [3] it was 113%; in test [4], 59.3%; in test [5], 14.1%; in [6], 33.4%. For the same compound, the growth in test [7] was 67.9%; in test [8], 54.8%; in test [9] it was 85.1%; in test [10] it was 31.6%; in test [11], 75%; in test [12], 69.2%. Besides, the growth in test [13] is 89.5%; in test [14], 78.2%; in [15], 11.1%; in test [16] it was 62.5%; in test [17], 52.4%; in test [18], 91.4%. Besides, the growth is 88% in test [19] and 77.7% in test [20].

Take `CCOC(=O)c1sc2ncc(-c3ccc(C)cc3)n2c1C`: the growth in [1] was 83%; in test [2], 78.2%; in test [3] it was 92.6%; in test [4], 87.9%; in test [5], 101%; in test [6], 83.9%. The growth in [7] was 86.2%; in test [8], 97.3%; in test [9], 106%; in [10] it was 99.7%; in test [11] it was 97.5%; in test [12], 79.4%. Besides, the growth is 84.2% in test [13]; 85.6% in test [14]; 107% in test [15]; 106% in test [16]; 96.7% in [17]; 93.8% in test [18]. Further, the growth was 98.3% in test [19] and 87.1% in test [20].

`N#Cc1ccc(NC(=O)c2sc3nc4c(cc3c2N)C(=O)CCC4)cc1`: the growth was 106% in [1]; 93.7% in test [2]; 103% in test [3]; 101% in test [4]; 85.9% in test [5]; 95.6% in test [6]. The growth in test [7] was 103%; in test [8], 92.5%; in [9] it was 97.8%; in test [10], 109%; in test [11] it was 94.9%; in test [12], 108%. For the same compound, the growth in [13] is 89.3%; in test [14], 109%; in [15], 119%; in [16] it was 102%; in test [17], 82.4%; in [18] it was 99.8%. The growth in test [19] and in test [20] was 106% throughout.
